Only some compounds are listed: those with a hit (about 3.5% of all), similar ones and a draw of the others.
MITF inh – blocks human microphthalmia-associated transcription factor; O75030; AlphaScreen MITF homodimerization, bead proximity signal; AID 1259374; inhibition, % at 2.6 µM; 650,000 compounds, 0.91% hits; in the data active = inhibition above about 50%;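 also: 0% = vehicle wells with protein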
FBW7 activator – activators of human E3 ligase FBW7 | Q969H0 | AlphaScreen FBW7–phospho-cyclin E peptide binding, activator screen | normalized activity (activation), % at 26.1 µM | 650,000 compounds, 0.13% hits; in the data active = normalized activity above about 1.9%;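 also: purified mutant Fbw7 with reduced substrate affinity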
GPR151 ag – activates the human receptor GPR151; PathHunter beta-arrestin GPR151 cells, luminescence; activation, % at 11.2 µM; 650,000 compounds, 1% hits; AID 1508602; in the data active = activation above about 4.9%;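 also: 0% = median of compound wells and 100% = cells with positive control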
Target sequence (Q8TDV0 whole entry, looked up): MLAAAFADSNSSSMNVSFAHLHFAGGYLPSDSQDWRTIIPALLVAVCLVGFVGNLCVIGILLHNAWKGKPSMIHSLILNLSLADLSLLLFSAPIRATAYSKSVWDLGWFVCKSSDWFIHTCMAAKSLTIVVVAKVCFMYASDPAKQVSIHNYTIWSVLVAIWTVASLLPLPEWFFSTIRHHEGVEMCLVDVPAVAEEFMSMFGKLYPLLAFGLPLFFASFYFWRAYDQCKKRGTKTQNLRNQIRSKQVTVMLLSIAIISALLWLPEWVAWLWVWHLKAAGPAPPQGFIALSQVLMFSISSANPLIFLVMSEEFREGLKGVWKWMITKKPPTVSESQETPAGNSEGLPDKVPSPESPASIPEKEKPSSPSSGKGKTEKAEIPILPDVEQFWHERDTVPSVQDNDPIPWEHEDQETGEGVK
TEAD-YAP block – TEAD-YAP interaction inhibition; HEK-TIYL cells, TEAD-Gal4/YAP UAS-luciferase luminescence; inhibition, % at 9.12 µM; 640,000 compounds, 1.4% hits; AID 1259422; in the data active = inhibition above about 32%;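 also: 0% = median of test compound wells and 100% = reference inhibitor wells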
GPR151 confirm – confirmation of human GPR151 activators; 6,700 tested, under 10 active; shares compounds with GPR151 ag; AID 1508609; GPR151 PathHunter beta-arrestin cells, luminescence, 90 min; % of EA-reagent control over plate median; activation, % at 11.2 µM;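 active = mean percent activation across replicates above the confirmation screen cutoff of 4.91%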
GPR119 ag – counter-screen for GPR151 activators: effect on human GPR119; shares compounds with GPR151 ag; GPR119 PathHunter beta-arrestin cells, luminescence, 90 min; 0 = compound-well median, 100 = enzyme-acceptor control; activation, % at 11.2 µM; 6,700 compounds, 0.3% hits;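 active = mean percent activation in the counterscreen above 29.09%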;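 also: counterscreen on off-target GPR119 to flag nonselective hits from the GPR151 activator screen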
Starred values were filed as active, the others as inactive; · = no result shown; ! = repeats disagree.

SMILES | MITF inh | FBW7 activator | GPR151 ag | TEAD-YAP block | GPR151 confirm | GPR119 ag
CN(C)CCN1C(=O)C(CC(=O)Nc2cccc([N+](=O)[O-])c2)SC1=Nc1ccccc1 (centres undefined) | 5.8 | 0.2 | 5.2* | -12.9 | 0.8 | 16.8
CCN(CC)C(=O)/C(=C\c1ccc(OC)c(OC)c1)n1ccccc1=O | 3.9 | 0.1 | 1.6 | 1.8 | · | ·
CC(C)c1ccc(C(=O)Nc2ccc(-c3nc4ncccc4o3)cc2)cc1 | 19.1 | 0.2 | -0.4 | 8.8 | · | ·
CCOC(=O)CCCCN(Cc1ccccc1F)S(=O)(=O)c1ccc(F)c(C(=O)Nc2ccc(Cl)cc2)c1 | 17.4 | 0.5 | 0.0 | 5.9 | · | ·
COc1ccc(Cl)cc1S(=O)(=O)N1CCCC(C(=O)NCC(N)=O)C1 (centres undefined) | -1.7 | -0.1 | 7.4* | -5.9 | 0.6 | 5.5
CSc1ccc(CN2CCCC(CNC(=O)c3cccnc3)C2)cc1 (centres undefined) | -2.9 | -0.1 | -1.3 | -4.8 | · | ·
O=C(O)CC(Sc1ncnc2sc3c(c12)CCCC3)C(=O)O (centres undefined) | 15.6 | -0.1 | -1.1 | -2.3 | · | ·
CCCN=C(CC)C1=C(O)CC(C)(C)CC1=O | -14.9 | 0.1 | 5.4* | -3.2 | -0.7 | -3.5
Cc1cc(N)n(-c2ccccc2C(F)(F)F)n1 | 14.6 | 0.0 | 0.2 | 5.5 | · | ·
O=C(c1cnn2c1NC(c1cccs1)CC2C(F)(F)F)N1CCc2ccccc2C1 (centres undefined) | 19.7 | -0.2 | 5.5* | 0.6 | -0.1 | 0.1
O=C(CC1OC(=O)c2ccccc21)c1cc(O)ccc1O (centres undefined) | 11.9 | 0.0 | 0.4 | -0.5 | · | ·
O=C(NC1CCCCCC1)c1ccc2c(c1)[nH]c(=S)n1c3ccccc3nc21 | -3.5 | -0.1 | 0.2 | -4.2 | · | ·
COc1ccc(C(=O)COC(=O)C(NC(=O)c2ccc(Cl)cc2)C(C)C)cc1 (centres undefined) | 0.1 | 0.2 | 1.2 | 9.2 | · | ·
O=C1N(Cc2ccc(F)cc2F)CCN1c1ccc2c(c1)OCO2 | 11.9 | -0.2 | 9.8* | -52.5 | -0.3 | 9.3
O=C1N[C@H](CO)C(=O)N2C[C@@H](NCc3nc(-c4ccc(F)cc4)cs3)C[C@@H]12 | -1.0 | -0.2 | 7.7* | 10.5 | 0.5 | 9.7
CCOc1ccccc1NC(=O)c1cc(S(=O)(=O)NCCc2ccccc2)ccc1F | 11.3 | 0.1 | 5.0* | -2.6 | -0.5 | -15.2
Cn1c(CC(O)c2cccc3ccccc23)nc2ccccc21 (centres undefined) | 1.9 | -0.2 | 0.7 | -44.7 | · | ·
CC(=O)c1ccc(NC(=O)CSc2ccc3nnc(-c4ccc(C)cc4)n3n2)cc1 | 12.5 | -0.1 | 5.8* | 6.1 | -0.6 | 7.8
O=C1C2C(c3ccccc3)OC3(C(=O)c4ccccc4C3=O)C2C(=O)N1CCc1ccc(F)cc1 (centres undefined) | 0.3 | -0.1 | 7.5* | -2.2 | 0.0 | 8.8
O=C(NCCCN1CCOCC1)c1cc(-c2cccs2)nc2ccccc12 | -5.4 | -0.3 | -0.2 | 13.6 | · | ·
CCOC(=O)N1CCN(C(=O)Cn2cc(NC(=O)Cc3ccccc3OC)cn2)CC1 | 1.8 | 0.1 | 9.1* | -0.8 | 1.2 | 20.9
CCN(C(=O)NCc1noc2ccccc12)c1ccccc1 | -5.3 | -0.1 | 5.6* | -8.9 | 0.4 | 1.8
NC(=O)C1CCN(c2ccc3cccc(OCc4ccc(Cl)cc4)c3n2)CC1 | 3.8 | 0.5 | -0.4 | 2.8 | · | ·
CC[C@@H]1NC(=O)[C@@H]2C[C@H](NC(=O)OCc3ccccc3)CN2C1=O | 7.4 | 0.0 | 5.8* | -0.5 | 0.6 | 7.3
CC12COC3(C(=O)NCC(F)(F)F)CC1CCC32C (centres undefined) | -1.4 | -0.1 | 0.6 | 8.2 | · | ·
SMILES | MITF inh | FBW7 activator | GPR151 ag | TEAD-YAP block | GPR151 confirm | GPR119 ag
CC(C)(CO)CN1CCCC(C(=O)Nc2cccc(-c3ccc(F)cc3)c2)C1 (centres undefined) | -17.8 | 0.6 | 6.2* | -4.6 | -1.1 | -14.8
Fc1cncc(-c2ccnc(Nc3ccc(-c4cnn(CCN5CCOCC5)c4)cc3)n2)c1 | 10.0 | 0.4 | 1.9 | -3.8 | · | ·
O=C(Cn1c(=O)oc2cc(S(=O)(=O)N3CCc4ccccc43)ccc21)NC1CCCC1 | -6.6 | 0.1 | 7.5* | 9.0 | 0.7 | -5.8
CCCCN(CC)S(=O)(=O)c1ccccc1 | -26.5 | 0.1 | -0.8 | 0.3 | · | ·
CCCNC(=O)c1csc(-c2c(C)nn(C)c2C)n1 | 27.0 | 0.0 | 5.2* | -4.8 | 0.1 | 10.1
CCOc1cc(Cl)c(/C=C2/NC(=O)NC2=O)cc1OCC | 3.7 | -0.1 | -1.0 | -10.6 | · | ·
COc1ccc(-n2c(C)c(C(=O)O)c3cc(OC)c4ccccc4c32)cc1 | 2.9 | -0.1 | 4.9* | 15.7 | 0.3 | 5.4
COc1cc(OC)cc(C(=O)N2CCN(Cc3cc(OC)c(OC)c(OC)c3)CC2)c1 | 29.0 | -0.1 | -1.0 | 4.8 | · | ·
C=CCN(c1ccccc1)S(=O)(=O)c1ccc(F)c(C(=O)NCC(OC)OC)c1 | 7.6 | 0.1 | 0.6 | 3.1 | · | ·
O=C(Nc1ccc(Cl)cc1[N+](=O)[O-])c1cc2ccccc2o1 | 2.0 | -0.2 | -0.4 | -21.0 | · | ·
CC(C)c1ccccc1NC(=O)CCc1csc(NC(=O)c2ccc(F)cc2)n1 | 1.2 | 0.1 | 0.6 | 23.3 | · | ·
CCc1cccc(CC)c1NC(=O)C1CC1 | 7.4 | 0.4 | -0.7 | 5.1 | · | ·
CCOc1ccccc1OCCCNC(C)(C)C | 30.4 | 0.1 | 1.7 | -3.6 | · | ·
CN1CCN(CCCCOc2cccc(C(F)(F)F)c2)CC1 | 23.5 | 0.0 | -0.3 | 1.4 | · | ·
CCc1nnc(-c2cc3ccccc3n2CC(=O)Nc2cccc(Cl)c2)o1 | -8.6 | -0.1 | 5.3* | 9.2 | -0.5 | -8.5
CCN(CC)CCNC(=O)CN1CC(=O)N2CCCC2C1=O (centres undefined) | 3.9 | -0.1 | 5.9* | -2.7 | -0.1 | 4.8
O=C1CCCN1CCCNc1nc2ncnc(Nc3ccccc3)c2[nH]1 | -10.2 | -0.1 | -2.1 | -4.2 | · | ·
O=C1CCCN1CCn1cnc2c(NCCN3CCOCC3)nc(Nc3nccc4ccccc34)nc21 | 6.1 | -0.1 | 5.3* | -2.7 | 0.4 | -7.4
CCc1ccccc1N(CC(=O)Nc1ccccc1SC)S(C)(=O)=O | 3.9 | 0.1 | 5.6* | 0.3 | -0.2 | -5.7
Cc1cccc(C(=O)Nc2sc3c(c2C(=O)N2CCCC2)CCCCC3)c1 | 12.4 | 0.3 | -0.3 | 2.0 | · | ·
Cc1ccc(CS(=O)(=O)CCC(=O)NCCN(C)Cc2ccccc2)cc1 | 13.6 | 0.2 | 7.7* | -3.0 | 0.4 | -0.8
COc1cc(/C=C(\C#N)C(=O)Nc2cc([N+](=O)[O-])ccc2F)ccc1OC(C)=O | -9.8 | 0.0 | 0.0 | -1.2 | · | ·
O=C(O)c1ccc(CNc2c(N3CCCCC3)c(=O)c2=O)cc1 | 0.5 | 0.2 | 7.5* | -6.0 | 0.3 | -1.5

Bioassay records as filed in PubChem.
